PubChem BioAssay (NCATS)
A number with no mark means an inactive call. Inconclusive results are not listed. A call without a number means that no potency is given here. The source made the active and inactive calls. Calls come from the whole dose curve; as a rule, active = well fitted curve in the direction sought with a large enough effect; inconclusive = small, poorly fitted or top-dose-only effect, or another doubt; inactive = no such curve, though single readings can be large; an effect the other way counts as inactive or inconclusive.

Key:
[1] = biological target: Phospholipid hydroperoxide glutathione peroxidase GPX4 (Homo sapiens) (UniProt P36969); assay: Primary qHTS Assay for Inhibitors of Recombinant Selenoprotein Glutathione Peroxidase 4 (GPX4) (AID 1845192); note: nearly all actives have a fitted effect of over 65% in size; for activity change, negative = inhibition: series mostly up to about 50 µM
Chain of Phospholipid hydroperoxide glutathione peroxidase GPX4 (Homo sapiens) (P36969 whole entry, looked up): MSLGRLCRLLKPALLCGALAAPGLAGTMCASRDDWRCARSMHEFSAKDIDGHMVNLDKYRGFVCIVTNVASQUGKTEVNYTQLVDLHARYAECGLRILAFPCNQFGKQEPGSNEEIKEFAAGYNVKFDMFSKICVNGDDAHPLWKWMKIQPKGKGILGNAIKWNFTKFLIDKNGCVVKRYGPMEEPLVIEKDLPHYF
Outline: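 GR-coupled readout: 100 nM GR, 1 mM GSH, 0.5 mM NADPH; NADPH fluorescence (ex 340/em 450 nm) read at t=0 and after 15 min RT. GPX4 200 nM, preincubated 30 min with compound; substrate 0.5 mM CHP.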

[2] = biological target: Luciferin 4-monooxygenase (Photinus pyralis) (UniProt P08659); assay: Primary firefly luciferase (FLuc) qHTS assay for identification of artifact compounds. (AID 1845220); note: nearly all actives have a fitted effect of over 60% in size; for activity change, negative = inhibition: series mostly up to about 54 µM
Outline: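 qHTS, 15 min compound preincubation with substrate (10 uM luciferin, 10 uM ATP) at RT, then 10 nM FLuc; 5 min; luminescence; % inhibition vs no-enzyme/DMSO controls, 4-parameter Hill fit.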

[3] = Primary fluorescence-based thiol-reactive (MSTI) qHTS assay for identification of artifact compounds. (AID 1845221); note: nearly all actives have a fitted effect of over 65% in size; note: potency is the fitted concentration of half-maximal effect;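 for activity change, negative = thiol reactive: series mostly up to about 54 µM; thiol-reactive compounds lower the probe fluorescence signal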
Outline: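 Reactivity toward the thiol probe MSTI (4 uM) is scored by fluorescence at Ex/Em 525/598 nm after 1 h at room temperature. Acetyl-MSTI and MSTI define the activity scale.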

[4] = system: Nanoluciferase (engineered Oplophorus gracilirostris luciferase); assay: Primary Nanoluciferase (NLuc) qHTS assay for identification of artifact compounds. (AID 1845222); note: series mostly up to about 54 µM
Outline: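 Luminescence read-out of secreted NLuc in S16 cell conditioned medium (1:55); compounds tested with 15 min RT preincubation, then Nano-Glo substrate 1:100, 5 min. % inhibition vs no-enzyme and DMSO controls, 4-parameter Hill fit.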

[5] = Primary redox qHTS assay for identification of artifact compounds. (AID 1845223)
Outline: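 Amplex Red (25 uM) and HRP (250 mU/mL) in HBSS, with compounds for 15 min, then 250 uM DTT for 30 min, room temperature, dark. Fluorescence 525/598 nm read; normalized to DMSO and 10 uM DA3003; Hill fit.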

| SMILES | Potency [1] | Potency [2] | Potency [3] | Potency [4] | Potency [5] | activity change, negative = inhibition [1] | outcome [2] | activity change, negative = thiol reactive [3] | activity, negative = inhibition [4] | redox activity (% of DA3003) [5] |
| --- | --- | --- | --- | --- | --- | --- | --- | --- | --- | --- |
| C=C1CCC2C(C)(CO[C@@H]3O[C@H](CO)[C@@H](O)[C@H](O)[C@H]3O)C(O)CCC2(C)C1C(=O)CC1=CCOC1=O (stereo not given in full) | inactive | inactive | 10.3 µM (active) | inactive | inactive |  |  |  |  |  |
| C=C1CCC2(OC1)OC1CC3C4CC=C5CC(O)CC(O[C@@H]6OC[C@@H](O)[C@H](O)[C@H]6O)C5(C)C4CCC3(C)C1(O)C2C (stereo not given in full) | inactive | inactive | inactive | inactive | inactive |  |  |  |  |  |
| CC1=CC(=O)C[C@H]2[C@@H]1CC[C@@H](C)[C@]21CO[C@H](c2ccoc2)C1=O | inactive | inactive | inactive | inactive | inactive |  |  |  |  |  |
| O=C(c1ccccn1)c1cnn2c(-c3ccncc3)ccnc12 | inactive | inactive | inactive | inactive | inactive |  |  |  |  |  |
| CC1=CC(=O)CC(C)(C)C1CCC(C)OC1OC(COC(=O)c2cc(O)c(O)c(O)c2)C(O)C(O)C1O (stereo not given) | inactive | inactive | 1.16 µM (active) | inactive | inactive |  |  |  |  |  |
| C[C@@H]1O[C@@H](O[C@H]2[C@H](OC(=O)[C@]34CCC(C)(C)C[C@H]3C3=CCC5[C@@]6(C)C[C@H](O)[C@H](O[C@@H]7O[C@H](CO[C@@H]8OC[C@H](O)[C@H](O)[C@H]8O)[C@@H](O)[C@H](O)[C@H]7O)C(C)(C)C6CC[C@@]5(C)[C@]3(C)C[C@H]4O)OC[C@@H](O)[C@@H]2O)[C@H](O)[C@H](O[C@@H]2OC[C@](O)(CO)[C@H]2O)[C@H]1O[C@@H]1OC[C@H](O)[C@H](O[C@@H]2OC[C@@H](O)[C@H](O)[C@H]2O)[C@H]1O (stereo not given in full) |  |  |  |  |  | -0.436% [at 9.73 µM] | inactive [at 11.6 µM] | 452% [at 11.5 µM] | 3.55% [at 11.6 µM] | 10.3% [at 11.5 µM] |
